Compound activity as filed in PubChem BioAssay.
ADAM17 inh: ADAM17 inhibition, QFRET primary screen; recombinant ADAM17, EDANS/DABCYL FRET peptide cleavage; actives 0.83% (n = 370,000); P78536; inhibition, % at 6.95 µM; AID 720648;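 active = inhibition above the mean of compounds lying between control limits plus 3 SD, set per campaign, cut at about 8.5% in these data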;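 note: 0% = DMSO-only wells as the low control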
Target sequence (P78536 215-824 limits assumed): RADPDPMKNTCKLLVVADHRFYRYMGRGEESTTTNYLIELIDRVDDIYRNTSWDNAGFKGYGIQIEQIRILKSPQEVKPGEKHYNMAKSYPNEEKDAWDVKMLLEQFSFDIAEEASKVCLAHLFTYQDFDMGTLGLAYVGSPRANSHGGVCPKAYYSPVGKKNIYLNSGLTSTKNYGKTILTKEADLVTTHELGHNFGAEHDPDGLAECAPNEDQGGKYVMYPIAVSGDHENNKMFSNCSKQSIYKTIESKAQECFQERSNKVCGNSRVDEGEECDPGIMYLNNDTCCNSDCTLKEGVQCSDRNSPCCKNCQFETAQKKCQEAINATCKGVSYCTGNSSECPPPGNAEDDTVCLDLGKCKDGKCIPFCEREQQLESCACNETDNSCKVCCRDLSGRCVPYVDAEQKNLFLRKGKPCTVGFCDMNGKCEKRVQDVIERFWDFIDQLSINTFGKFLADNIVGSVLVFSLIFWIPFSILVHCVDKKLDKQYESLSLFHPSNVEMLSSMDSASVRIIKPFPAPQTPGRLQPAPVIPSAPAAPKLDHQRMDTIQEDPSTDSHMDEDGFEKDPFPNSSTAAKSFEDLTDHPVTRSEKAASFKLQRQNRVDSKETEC
NPR2 activator: GC-B (human) receptor activation; P20594; HEK293-GC-B cells, CNP EC30, cGMP TR-FRET; 0% at EC30 CNP, 100% saturating CNP; activation, % at 10 µM; actives 0.11% (n = 370,000);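 active = activation at 10 µM reaching about 35% in either raw or pattern-adjusted values, limit read from the data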
proKLK7 act: proKLK7 (human) activation, primary screen | P49862 | purified proKLK7, EDANS-DABCYL substrate fluorescence; 100% is mature enzyme control, 0% vehicle | activation, % at 7 µM | actives 0.9% (n = 370,000);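 active = activation above the mean of all tested compounds plus 3 SD, computed per campaign excluding outliers beyond control limits, cut at about 13% in these data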
ADAM10 inh: ADAM10 inhibition, QFRET primary screen. inhibition, % at 7 µM. O14672. actives 0.62% (n = 370,000). recombinant ADAM10, EDANS/DABCYL FRET peptide cleavage, 3 h;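 active = inhibition above a per-campaign cutoff equal to the mean of compounds falling between control-based bounds plus 3 SD, cut at about 20% in these data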;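 note: 0% = DMSO wells while the 100% control is not disclosed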
NPR1 activator: GC-A (human) enzyme activation. HEK293 GC-A cells, cGMP TR-FRET, EC30 ANP; 0% at EC30 ANP, 100% saturating ANP. P16066. activation, % at 10 µM. actives 0.14% (n = 370,000). AID 1671463; in the data active = activation above about 40%
ADAM10 ctr: counter-screen for ADAM17 exosite inhibitors: inhibitors of human ADAM10. actives 47% (n = 2,900). inhibition, % at 6.95 µM. recombinant ADAM10, EDANS/DABCYL FRET peptide cleavage, 3 h. shares compounds with ADAM17 inh;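 active = mean inhibition over the triplicate runs exceeds the activity threshold set in the earlier primary screen, cut at about 20% in these data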;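 note: 0% = DMSO wells and 100% = marimastat wells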
ADAM17 confirm: human ADAM17 inhibition, confirmation | inhibition, % at 6.95 µM | actives 65% (n = 2,900) | recombinant ADAM17, EDANS/DABCYL QFRET peptide cleavage | shares compounds with ADAM17 inh | AID 743257;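 active = mean inhibition across replicates above the hit cutoff set in the primary screen, cut at about 8.5% in these data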;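 note: 0% = DMSO wells and 100% = marimastat wells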
* = called active by the depositor; i = inactive; x = not tested or not shown. Most compounds without a hit are left out; they make up all but 2.2% or so of the library.

SMILES | ADAM17 inh | NPR2 activator | proKLK7 act | ADAM10 inh | NPR1 activator | ADAM10 ctr | ADAM17 confirm
CCCCN1C(=O)c2ccccc2NC1c1ccc(OC)c(COc2ccc(NC(C)=O)cc2)c1 (stereo not given) | -276 | -18 | x | i | -18 | x | x
CCN(CC)C(=O)CC[C@@H]1CC[C@]2(CCCN(Cc3cccs3)C2)O1 | 3 | 6 | 0 | 3 | -3 | x | x
COc1ccc(C2=NN(Cc3ccccc3)C3C(=O)NC(=O)C23)cc1 (stereo not given) | -7 | -3 | 0 | -9 | 0 | x | x
COc1ccc(CN2CN3Cc4cc(OC)ccc4C3CS2(=O)=O)cc1 (stereo not given) | -9 | -5 | -1 | -15 | 2 | x | x
COC[C@H](NS(=O)(=O)c1ccc(Br)cc1F)[C@@H](O)c1ccccc1 | 9.8* | -4 | 0 | 4 | 0 | 11 | 10*
NC(=O)CSc1ncc(-c2ccccc2)[nH]1 | -2 | 2 | 1 | 3 | 4 | x | x
O=C(NCc1ccco1)C1CCCN(S(=O)(=O)c2cccs2)C1 (stereo not given) | 2 | -2 | 0 | 3 | -2 | x | x
CCC(C)c1ccc(O)c(NC(=O)c2cncc(Br)c2)c1 (stereo not given) | 10* | -1 | -1 | 19 | 3 | 14 | 9.8*
COc1ccc(-c2csc(NC(=O)C3COc4ccccc4O3)n2)cc1OC (stereo not given) | 8.9* | 0 | 0 | 11 | 0 | 15 | 10*
O=C(NCCc1c[nH]c2ccccc12)OCc1cn(Cc2ccc(F)cc2F)nn1 | 1 | 2 | 0 | 5 | 0 | x | x
CCN(CC)S(=O)(=O)c1cccc(NC(=O)CCSc2ccc(Cl)cc2)c1 | 9.2* | -4 | 0 | 10 | -4 | 37* | 17*
COc1ccc(S[C@]2(C(=O)N3CCCC3)CC(=O)N(C(=O)Nc3ccc(C)c(Cl)c3)[C@@H]2c2ccc(OC)cc2)cc1 | 0 | 15 | 0 | -5 | 0 | x | x
COC(=O)c1ccc(CNC(=O)COC(=O)C23CC4CC(CC(C4)C2)C3)cc1 | 8.7* | 3 | 0 | 10 | 0 | 9 | 3
COc1cc(/C=N\NC(=O)c2ccccc2F)ccc1Oc1ccc([N+](=O)[O-])cn1 | 10.0* | -7 | 0 | 15 | 3 | 6 | 7
C[C@@H]1CN([C@H](C)CO)C(=O)c2cc(NS(=O)(=O)c3ccccc3)ccc2O[C@@H](C)CCCCO[C@@H]1CN(C)Cc1ccc(Cl)c(Cl)c1 | -2 | -1 | 0 | -1 | -4 | x | x
CC(C)COc1cccc(C(=O)Nc2cc(S(=O)(=O)N3CCOCC3)ccc2N2CCCC2)c1 | 11* | 6 | 0 | -6 | 2 | 21* | 11*
COC(=O)[C@]12C[C@H](CC(=O)N3CCN(C(=O)C4CC4)CC3)C(=O)N(Cc3cccc4ccccc34)C1=C[C@H](COCc1ccccc1)O[C@@H]2C | 10.0* | 1 | 0 | 8 | -5 | 24* | 20*
CC1=C(C(=O)Nc2ccccc2)C(c2cccc([N+](=O)[O-])c2)Nc2nc3ccccc3n21 (stereo not given) | 8.8* | -12 | 0 | 11 | -18 | -2 | 1
Cc1c(Cl)c([N+](=O)[O-])nn1CC(=O)NC12CC3CC(CC(C3)C1)C2 | 11* | -7 | 1 | 16 | -1 | -5 | 2
CCN(CC)S(=O)(=O)c1cc(NC(=O)Cc2ccc(S(=O)(=O)N3CCOCC3)s2)ccc1Cl | 9.9* | 2 | 0 | 3 | -1 | 15 | 12*
Cc1cc(NC(=O)COC(=O)C(Nc2ccc(C(F)(F)F)cc2Cl)C(C)C)no1 (stereo not given) | 10* | 0 | -1 | 20 | -5 | 41* | 24*
Cn1cccc1/C=C1\SC(=S)N(NC(=O)c2ccc(F)cc2)C1=O | 13* | 3 | 0 | 15 | 1 | 8 | 4
C/C=C/c1ccccc1OCCCN1CCC(C(O)(c2ccccc2)c2ccccc2)CC1 | 13* | -1 | 0 | 10 | -14 | 14 | 9.2*
CCN(Cc1ccccc1)CC(O)COC(c1ccc(OC)cc1)c1ccc(OC)cc1 (stereo not given) | 11* | -4 | 0 | 4 | -16 | 3 | 8
COc1ccc(-n2c(=S)[nH]c3c(oc4ccccc43)c2=O)cc1 | 9.2* | 3 | -1 | 6 | 20 | 3 | 6
SMILES | ADAM17 inh | NPR2 activator | proKLK7 act | ADAM10 inh | NPR1 activator | ADAM10 ctr | ADAM17 confirm
Cc1ccc(S(=O)(=O)NC(C)CCc2ccccc2)cc1 (stereo not given) | 9.5* | 3 | 0 | 8 | -1 | 2 | 6
Cc1cc(C)cc(NC(=O)Cc2ccc(S(=O)(=O)N3CCCC3)s2)c1 | 2 | 1 | 1 | -3 | 3 | x | x
Cc1ccc(NC(=O)COC(=O)Cc2c[nH]c3ccccc23)cc1C | 14* | -4 | 0 | 12 | -1 | 2 | 5
COc1ccc(-c2noc(CCC(=O)N3CCN(c4cccc(C)c4C)CC3)n2)cc1 | 9.3* | 7 | 1 | 9 | -1 | 27* | 16*
Cc1ccsc1S(=O)(=O)n1c(CN2CCOCC2)nc2ccccc21 | -2 | -6 | 0 | -6 | 0 | x | x
CCC(C)[C@H]1CNC(=S)N1CCc1cccc2ccccc12 (stereo not given in full) | 13* | -6 | 1 | 6 | -7 | 5 | 3
O=C(Nc1ccc(Cl)c(Cl)c1)C1CCCN1S(=O)(=O)c1cccc2cccnc12 (stereo not given) | 5 | -12 | 0 | 6 | -7 | x | x
O=C(NC(=S)Nc1ccc(Cc2ccncc2)cc1)c1ccccc1Cl | 2 | 2 | 0 | 2 | 0 | x | x
C=CCc1c(C)nc(-c2ccccc2)nc1Nc1ccccc1O | 10* | -3 | 0 | 15 | 4 | 29* | 17*
COCCOc1ccc(C(F)(F)F)cc1NC(=O)CN1C(=O)NC2(CCCc3ccccc32)C1=O (stereo not given) | 9.7* | 1 | 0 | 17 | -9 | 16 | 10*
Cc1ccc(S(=O)(=O)C2CCN(c3nc(-c4cccs4)nc4ccccc34)CC2)cc1 | -1 | -12 | x | 0 | -6 | x | x
COc1cccc(-c2ccc(CC[C@H]3O[C@H]4CC[C@H](CO)O[C@H]4C[C@H]3NS(C)(=O)=O)cc2)c1 | 1 | -3 | 1 | 5 | 1 | x | x
COc1ccc([N+](=O)[O-])cc1NC(=O)C(C)OC(=O)c1ccccc1C(=O)c1ccc(Cl)cc1 (stereo not given) | 8.8* | -10 | 0 | 13 | -3 | 46* | 18*
Cc1ccc(NC(=O)COc2ccc(Br)cc2CO)cc1 | 9.3* | -6 | 0 | 9 | -3 | -6 | 0
C=CCc1c(C)nc(-c2ccccc2)nc1N/N=C(\C)c1ccc(N)cc1 | 2 | 7 | 0 | 3 | -5 | x | x
O=S(=O)(c1ccc(Cl)cc1)N1CCCC1c1nc(-c2ccc(Cl)cc2)no1 (stereo not given) | 9.8* | 0 | 1 | 15 | 2 | 2 | 3
CCCCCCCCN1C(=O)[C@@H](CC(=O)NCc2ccc(C)o2)C[C@@]2(C(=O)OC)C1=C[C@H](COCc1ccccc1)O[C@@H]2C | 1 | 9 | 0 | 7 | -4 | x | x
